Measurements from PubChem BioAssay (EPA / NIEHS).
Records with an inconclusive call do not appear. The source made the active and inactive calls. Rule for the calls, unless noted: active = hit-call score of the fitted dose curve at least 0.9, where 1 is the maximum; inactive = score below 0.9.

Columns and labels:
[1] = biological target: human Vitamin D Receptor (VDR), VDR (gene 7421) (UniProt P11473); experiment: ATG_VDR_TRANS: Attagene TRANS-FACTORIAL HepG2 Assay for human Vitamin D Receptor (VDR) (AID 2283022; active = hit-call score of the fitted dose curve at least 0.9, where 1 is the maximum)
Sequence of human Vitamin D Receptor (VDR), VDR (gene 7421) (P11473 whole entry, looked up, the tested form may be a part): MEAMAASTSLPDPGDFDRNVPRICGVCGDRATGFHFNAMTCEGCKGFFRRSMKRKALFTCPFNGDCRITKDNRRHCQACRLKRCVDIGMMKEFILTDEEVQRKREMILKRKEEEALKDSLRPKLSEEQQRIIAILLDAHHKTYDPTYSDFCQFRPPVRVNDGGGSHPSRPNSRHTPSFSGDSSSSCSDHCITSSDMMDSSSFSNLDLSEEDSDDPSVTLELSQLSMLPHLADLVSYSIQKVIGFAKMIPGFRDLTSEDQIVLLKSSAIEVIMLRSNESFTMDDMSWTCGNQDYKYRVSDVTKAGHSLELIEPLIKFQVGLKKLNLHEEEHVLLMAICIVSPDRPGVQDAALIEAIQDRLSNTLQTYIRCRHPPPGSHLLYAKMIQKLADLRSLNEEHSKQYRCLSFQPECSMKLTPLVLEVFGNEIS
In short: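 Transactivation by an exogenous VDR-Gal4 chimera in transiently transfected HepG2 cells was measured as reporter transcript level 24 hours after chemical treatment. RT-PCR products were analysed by capillary electrophoresis and fitted in the positive direction relative to DMSO.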

[2] = BSK_3C_SRB: Viability Assessment in the BioMAP Diversity Plus: 3C Assay (AID 2283023); conditions: primary human endothelial cells (HUVEC);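 note: fitted both ways against DMSO so a hit may be signal rise or drop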
In short: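 Cytotoxicity readout in parallel HUVEC 3C cultures: after 24 h compound exposure, cells fixed with 10% TCA, stained with 0.1% SRB and read at 560 nm. Gain or loss relative to DMSO fitted.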

[3] = read-out: Matrix Metallopeptidase 1 (MMP1), MMP1 (gene 4312); experiment: BSK_BE3C_MMP1: BioMAP Diversity Plus: BE3C Assay for Matrix Metallopeptidase 1 (MMP1) Biomarker Activity (AID 2283024); conditions: primary human bronchial epithelial cells; actives raise or lower the signal
In short: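 Human bronchial epithelial cells (BE3C system) exposed to compound for 24 h; MMP1 then quantified by ELISA. Activity was fitted in both directions relative to DMSO.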

[4] = BSK_3C_Vis: BioMAP Diversity Plus: 3C Assay for Morphology Visualization (AID 2283025); conditions: primary human endothelial cells (HUVEC);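 note: fitted both ways so gain or loss versus DMSO counts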;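 for AC50: light microscopy image of cell morphology used as background control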
In short: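 Chemicals were added to primary human umbilical vein endothelium, cells were incubated 24 h, and morphology was then visualized by light microscopy. Gain or loss of signal was fitted bidirectionally relative to DMSO.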

[5] = read-out: Pselectin, SELP (gene 6403); experiment: BSK_4H_Pselectin: BioMAP Diversity Plus: 4H Assay for Pselectin Biomarker Activity (AID 2283026); conditions: primary human endothelial cells (HUVEC); actives raise or lower the signal
In short: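 ELISA read-out of P-selectin on human umbilical vein endothelium after 24 h of dosing. Values derive from bidirectional fitting relative to DMSO. Parallel SRB protein staining flagged overt cytotoxicity.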

[6] = BSK_4H_SRB: Viability Assessment in the BioMAP Diversity Plus: 4H Assay (AID 2283027); conditions: primary human endothelial cells (HUVEC);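 note: cells exposed to compound for 24 h before staining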;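 for AC50: curves fitted both ways versus DMSO so AC50 may be loss or gain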
In short: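 Human umbilical vein endothelial cells, 24 h after chemical dosing; total protein measured by 0.1% sulforhodamine B staining after 10% TCA fixation, read at 560 nm. Bidirectional fitting against DMSO.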

[7] = BSK_BE3C_SRB: Viability Assessment in the BioMAP Diversity Plus: BE3C Assay (AID 2283028); conditions: primary human bronchial epithelial cells
In short: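 Cytotoxicity read-out: SRB (0.1%) staining of TCA-fixed (10%) human lung bronchial epithelial cells, absorbance 560 nm, 24 h post-dosing. Curves fitted both directions relative to DMSO.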

[8] = read-out: Thrombomodulin, THBD (gene 7056); experiment: BSK_3C_Thrombomodulin: BioMAP Diversity Plus: 3C Assay for Thrombomodulin Biomarker Activity (AID 2283029); conditions: primary human endothelial cells (HUVEC); actives raise or lower the signal
In short: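 Read-out is ELISA of thrombomodulin on human umbilical vein endothelium 24 h after chemical dosing. Gain or loss of signal is scored relative to DMSO. Overt cytotoxicity is checked in parallel cultures by sulforhodamine B staining.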

[9] = read-out: Urokinase-type plasminogen activator receptor (uPAR), PLAUR (gene 5329); experiment: BSK_4H_uPAR: BioMAP Diversity Plus: 4H Assay for Urokinase-type plasminogen activator receptor (uPAR) Biomarker Activity (AID 2283030); conditions: primary human endothelial cells (HUVEC); actives raise or lower the signal
In short: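 uPAR level read by ELISA on HUVEC cultures (BioMAP 4H) 24 h post-dosing, analyzed for gain or loss relative to DMSO. Parallel SRB staining assessed overt cytotoxicity.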

[10] = read-out: Vascular endothelial growth factor receptor 2 (Homo sapiens) (UniProt P35968); experiment: BSK_4H_VEGFRII: BioMAP Diversity Plus: 4H Assay for Vascular endothelial growth factor receptor 2 (VEGFR2) Biomarker Activity (AID 2283031); conditions: primary human endothelial cells (HUVEC); actives raise or lower the signal;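 for AC50: cell-surface VEGFR2 protein level quantified by ELISA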
In short: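 Measured by ELISA after 24 h of compound treatment: VEGFR2 on primary human umbilical vein endothelial cells, fitted in both directions relative to DMSO. Parallel cultures received SRB staining (560 nm) for overt cytotoxicity.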

[11] = read-out: Human Leukocyte Antigen - DR isotype (HLADR), HLA-DRA (gene 3122); experiment: BSK_BE3C_HLADR: BioMAP Diversity Plus: BE3C Assay for Human Leukocyte Antigen - DR isotype (HLADR) Biomarker Activity (AID 2283032); conditions: primary human bronchial epithelial cells; actives raise or lower the signal
In short: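 ELISA read-out of HLA-DR on human lung bronchial epithelial primary cells, measured 24 h post-dosing. Both increases and decreases were scored relative to DMSO vehicle.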

[12] = read-out: Vascular cell adhesion molecule 1 (VCAM1), VCAM1 (gene 7412); experiment: BSK_4H_VCAM1: BioMAP Diversity Plus: 4H Assay for Vascular cell adhesion molecule 1 (VCAM1) Biomarker Activity (AID 2283033); conditions: primary human endothelial cells (HUVEC); actives raise or lower the signal
In short: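 ELISA read-out of VCAM-1 on human umbilical vein endothelium 24 hours after chemical dosing; gain or loss of signal was fitted relative to DMSO, with sulforhodamine B staining of parallel cultures flagging overt cytotoxicity.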

[13] = read-out: Interferon-gamma inducible Protein 10 (IP10), CXCL10 (gene 3627); experiment: BSK_BE3C_IP10: BioMAP Diversity Plus: BE3C Assay for Interferon-gamma inducible Protein 10 (IP10) Biomarker Activity (AID 2283034); conditions: primary human bronchial epithelial cells; actives raise or lower the signal
In short: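 Chemical is dosed onto human lung bronchial epithelial primary cells, cultures are incubated 24 h, and IP-10 is then quantified by ELISA. Gain or loss of signal is fitted in both directions relative to DMSO.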

[14] = read-out: Monokine induced gamma interferon (MIG), CXCL9 (gene 4283); experiment: BSK_BE3C_MIG: BioMAP Diversity Plus: BE3C Assay for Monokine induced gamma interferon (MIG) Biomarker Activity (AID 2283035); conditions: primary human bronchial epithelial cells; actives raise or lower the signal;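 note: MIG protein measured by ELISA in BE3C cultures after 24 h of dosing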
In short: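 Primary human bronchial epithelial cells treated for 24 h; MIG levels measured by ELISA, fitted bidirectionally versus DMSO. Parallel SRB total-protein staining assessed cytotoxicity.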

[15] = read-out: Transforming growth factor beta 1 (TGFb1), TGFB1 (gene 7040); experiment: BSK_BE3C_TGFb1: BioMAP Diversity Plus: BE3C Assay for Transforming growth factor beta 1 (TGFb1) Biomarker Activity (AID 2283036;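 note: TGF-b1 protein level measured by ELISA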); conditions: primary human bronchial epithelial cells; actives raise or lower the signal
In short: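 Primary human lung bronchial epithelial cells; compound exposure 24 h; TGF-b1 by ELISA; bidirectional fit, DMSO baseline. Parallel SRB total-protein staining for cytotoxicity.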

[16] = read-out: Plasminogen activator inhibitor-1 (PAI1), SERPINE1 (gene 5054); experiment: BSK_BE3C_PAI1: BioMAP Diversity Plus: BE3C Assay for Plasminogen activator inhibitor-1 (PAI1) Biomarker Activity (AID 2283037); conditions: primary human bronchial epithelial cells; actives raise or lower the signal
In short: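 Primary human lung bronchial epithelial cells; chemical dosing; 24 h; PAI-1 measured by ELISA; bidirectional fit referenced to DMSO as negative control.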

[17] = read-out: urokinase plasminogen activator (uPA), PLAU (gene 5328); experiment: BSK_BE3C_uPA: BioMAP Diversity Plus: BE3C Assay for urokinase plasminogen activator (uPA) Biomarker Activity (AID 2283038); conditions: primary human bronchial epithelial cells; actives raise or lower the signal;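 note: uPA protein level quantified by ELISA in cell cultures; uPA read one day after compound addition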
In short: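 ELISA for uPA on human primary bronchial epithelial cultures 24 h post-treatment, gain or loss against DMSO. Parallel SRB staining (0.1% after 10% TCA fixation, 560 nm) assessed overt cytotoxicity.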

[18] = read-out: Urokinase-type plasminogen activator receptor (uPAR), PLAUR (gene 5329); experiment: BSK_BE3C_uPAR: BioMAP Diversity Plus: BE3C Assay for Urokinase-type plasminogen activator receptor (uPAR) Biomarker Activity (AID 2283039); conditions: primary human bronchial epithelial cells; actives raise or lower the signal;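 note: cells exposed to compound for one day before measurement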
In short: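 Human bronchial epithelial primary cells; chemical exposure 24 h; uPAR by ELISA; bidirectional fit vs DMSO control.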

[19] = read-out: Interleukin-6 (IL6), IL6 (gene 3569); experiment: BSK_CASM3C_IL6: BioMAP Diversity Plus: CASM3C Assay for Interleukin-6 (IL6) Biomarker Activity for (AID 2283040); conditions: primary human coronary artery smooth muscle cells; actives raise or lower the signal
[20] = read-out: Tissue plasminogen activator (tPA), PLAT (gene 5327); experiment: BSK_BE3C_tPA: BioMAP Diversity Plus: BE3C Assay for Tissue plasminogen activator (tPA) Biomarker Activity (AID 2283041); conditions: primary human bronchial epithelial cells; actives raise or lower the signal
In short: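 Primary human lung bronchial epithelial cultures receive test chemical; after 24 h, tPA is quantified by ELISA, and gain or loss of signal is fitted bidirectionally relative to DMSO baseline.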

Measured: AC50

C[C@]12C=CC(=O)C=C1CC[C@@H]1[C@@H]2C(=O)C[C@@]2(C)[C@H]1CC[C@]2(O)C(=O)CO
active: [19] 0.704 µM
inactive: all other assays above

COc1ccc(S(=O)(=O)N2C(=O)[C@@](c3ccccc3OC)(N3C[C@H](O)C[C@H]3C(=O)N(C)C)c3cc(Cl)ccc32)c(OC)c1
active: [2] 27 µM | [4] 39 µM | [6] 29.3 µM | [9] 8.31 µM
inactive: all other assays above

O=C(O)Cc1ccccc1Nc1c(Cl)cccc1Cl
inactive: all assays above

Cc1cccc([N+](=O)[O-])c1C
inactive: all assays above

CC1(C)NC(=O)NC1=O
inactive: all assays above

NS(=O)(=O)c1cc2c(cc1Cl)NCNS2(=O)=O
inactive: all assays above

CCCCCCOCCO
inactive: all assays above

O=[N+]([O-])C(CO)(CO)CO
inactive: all assays above

COCCOC[C@H](CC1(C(=O)NC2CCC(C(=O)O)CC2)CCCC1)C(=O)Oc1ccc2c(c1)CCC2 (stereo not given in full)
inactive: all assays above

COc1ccc(C)cc1N
inactive: all assays above

Cc1ccc(N(C)C)cc1
inactive: all assays above

CC(C)(C)c1cc(O)c(C(C)(C)C)cc1O
active: [1] 61.2 µM | [4] 9.8 µM | [5] 5.24 µM | [6] 3.45 µM | [9] 4.17 µM | [10] 1.02 µM | [12] 6.44 µM | [20] 15.7 µM
inactive: all other assays above

CNC(=O)[C@H]1O[C@@H](n2cnc3c(NCc4cc(Cl)ccc4OCc4cc(C)no4)ncnc32)[C@H](O)[C@@H]1N
inactive: all assays above
